PubChem BioAssay (EPA / NIEHS)
Records with an inconclusive call do not appear. Active and inactive are the calls of the source. Rule for the calls: active = hit-call score of the fitted dose curve at least 0.9, where 1 is the maximum; inconclusive = response in the unintended direction; inactive = score below 0.9.

What follows are compounds tested on alkyl and aryl transferase (GSTA2), GSTA2 (gene 2939) (assay: CLD_GSTA2_48hr: CellzDirect (CLD) Gene Expression Assay for alkyl and aryl transferase (GSTA2) at 48 hours (AID 2283708);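 note: active means mRNA induction above DMSO vehicle baseline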).
Method: CLD_48hr is a cell-based, multiplexed-readout assay that uses hepatocyte, a human liver primary cell, with measurements taken at 48 hours after chemical dosing in a 96-well plate.CLD_GSTA2_48hr is one of 16 assay component(s) measured or calculated from the CLD_48hr assay. It is designed to make measurements of mRNA induction, a form of inducible reporter, as detected with chemiluminescence signals by Quantitative Nuclease Protection Assay (qNPA) technology.Data from the assay component CLD_GSTA2_48hr was analyzed at the endpoint, CLD_GSTA2_48hr, in the positive analysis fitting direction relative to DMSO as the negative control and baseline of activity. Using a type of inducible reporter, gain-of-signal activity can be used to understand changes in the reporter gene as they relate to the gene GSTA2. Furthermore, this assay endpoint can be referred to as a primary readout. To generalize the intended target to other relatable targets, this assay endpoint is annotated to the transferase intended target family, where subfamily is alkyl and aryl transferase.
Human hepatocyte cultures were treated daily for two consecutive days with fresh dosing solutions containing appropriate concentrations of the 320 ToxCast chemicals (chemical identities were blinded to CellzDirect and other ToxCast collaborators), vehicle control (0.2% DMSO), and positive control inducers as summarized in Table 1. […] These replicate data, coupled with internal replicates designed within the blinded ToxCast chemical library, provided additional data to evaluate interindividual differences between hepatocyte preparations and their potential impact on chemical profiles.Cell morphology and integrity were evaluated using phase-contrast microscopy as an indicator of hepatocyte cell health (Tyson & Green, 1987). Cultures for each treatment group (i.e., media, vehicle [0.2% DMSO], positive control inducers [multiple concentrations], and the ToxCast chemicals [multiple concentrations]) were observed and cell morphology was assessed relative to vehicle control cultures at each harvest time point (0, 6, 24, or 48 h). […] Images were evaluated at the conclusion of the study to assess changes in cell integrity and account for the effects of chemical exposure on uncharacteristic changes in concentration-dependent gene expression profiles. The results from these determinations of apparent cytotoxicity were annotated (yes/no) alongside the corresponding qNPA data for reference.At the conclusion of each treatment period, hepatocyte cultures (96-well) were washed with 1 volume of HBSS, lysed by addition of 25 ul ArrayPlate lysis buffer (HTG, Tucson, AZ), and 70 ul/well of Denaturation Oil, denatured by incubation at 95C for 10 min, and frozen at approximately -70C until analysis by nuclease protection assay (qNPA) (Roberts et al., 2007). For qNPA analysis, cell lysates were thawed at 50C for approximately 30 min, qNPA probes were added, and samples were incubated at 95C for 10 min to begin the detection process by denaturing the target RNA, dissociating the duplexes and secondary structure hybridization. At the conclusion of the hybridization period, S1 nuclease reagent was added to each sample to digest all nonprotected nucleotides at 50C for 60-90 min. At the conclusion of the S1 nuclease digestions, all reactions were stopped by transfer of all the samples to fresh plates containing stop solution and incubated at 95C for 15 min to deactivate the enzyme, dissociate the mRNA/ DNA probe heterodimers, and hydrolyze the resulting single stranded mRNA, leaving a stoichiometric amount of single-stranded DNA nuclease protection probe, unmodified in sequence, as the only intact oligonucleotide left in the sample. Neutralization solution was subsequently applied to cooled (room temperature) plates, and samples were transferred to ArrayPlates for overnight incubations at 50Cto allow probes to be captured onto programmed locations on the ArrayPlates. […]

SMILES	AC50	outcome
C=C(C)[C@H]1Cc2c(ccc3c2O[C@@H]2COc4cc(OC)c(OC)cc4[C@@H]2C3=O)O1	0.66 µM (active)	–
CN1COCN(Cc2cnc(Cl)s2)C1=N[N+](=O)[O-]	–	inactive
CC(C1CC1)C(O)(Cn1cncn1)c1ccc(Cl)cc1 (stereo not given)	–	inactive
CC(C)=CC1C(C(=O)OCN2C(=O)C3=C(CCCC3)C2=O)C1(C)C (stereo not given)	–	inactive
COP(=O)(NC(C)=O)SC (stereo not given)	–	inactive
CCC(CC)Nc1c([N+](=O)[O-])cc(C)c(C)c1[N+](=O)[O-]	–	inactive
C#CC(C)(C)NC(=O)c1cc(Cl)cc(Cl)c1	–	inactive
Nc1nc(N)nc(NC2CC2)n1	–	inactive
CN(C)[C@@H]1C(=O)C(C(N)=O)=C(O)[C@@]2(O)C(=O)C3=C(O)c4c(O)cccc4[C@@](C)(O)[C@H]3[C@H](O)[C@@H]12	–	inactive
CON=C(C(=O)OC)c1ccccc1CON=C(C)c1cccc(C(F)(F)F)c1	–	inactive
COP(=O)(OC)OC(Br)C(Cl)(Cl)Br (stereo not given)	–	inactive
CSc1nc(NC(C)C)nc(NC(C)C)n1	–	inactive
CCOP(=O)(SC(C)CC)N1CCSC1=O (stereo not given)	–	inactive
COc1ccc(C(=CC(=O)N2CCOCC2)c2ccc(Cl)cc2)cc1OC	32.2 µM (active)	–
S=C1NCCN1	–	inactive
CSC1=N[C@@](C)(c2ccccc2)C(=O)N1Nc1ccccc1	–	inactive
CNC(=O)ON=C(SC)C(=O)N(C)C	–	inactive
CCOP(=S)(Oc1cnc(C(C)(C)C)nc1)OC(C)C (stereo not given)	20 µM (active)	–
CC1=NNC(=O)N(/N=C/c2cccnc2)C1	–	inactive
CCOP(=S)(OCC)SCCSCC	–	inactive

SMILES	AC50	outcome
CCc1cnc(C2=NC(C)(C(C)C)C(=O)N2)c(C(=O)O)c1 (stereo not given)	–	inactive
CCCCOC(=O)c1ccccc1C(=O)O	–	inactive
CC1(C(=O)Nc2ccc(O)c(Cl)c2Cl)CCCCC1	–	inactive
COP(=O)(OC)C(O)C(Cl)(Cl)Cl (stereo not given)	–	inactive
Nc1c(Cl)cc([N+](=O)[O-])cc1Cl	–	inactive
CNC(=O)Oc1cccc2c1OC(C)(C)O2	–	inactive
CN(C)NC(=O)CCC(=O)O	–	inactive
CCCOc1nn(C(=O)NS(=O)(=O)c2ccccc2C(=O)OC)c(=O)n1C	–	inactive
CC(=NC#N)N(C)Cc1ccc(Cl)nc1	–	inactive
CCc1cccc(C)c1N(C(=O)CCl)C(C)COC (stereo not given)	–	inactive
FC(F)C(F)(F)OCC(Cn1cncn1)c1ccc(Cl)cc1Cl (stereo not given)	–	inactive
CCOC(=O)CC(SP(=O)(OC)OC)C(=O)OCC (stereo not given)	–	inactive
Cc1cc(C2CC2)nc(Nc2ccccc2)n1	–	inactive
CCOP(=O)(OCC)Oc1cc(C)nc(C(C)C)n1	–	inactive
C[N+]1(C)CCCCC1	–	inactive
CCOP(=S)(OCC)OC(Cl)C(Cl)(Cl)Cl (stereo not given)	–	inactive
COP(=O)(OC)SCn1c(=O)oc2cc(Cl)cnc21	–	inactive
N#CSCSC#N	–	inactive
CCc1cccc(CC)c1N(COC)C(=O)CCl	32.1 µM (active)	–
CCCCN(CC)c1c([N+](=O)[O-])cc(C(F)(F)F)cc1[N+](=O)[O-]	–	inactive
